Laboratory results from paper PMC4336329 (PLoS ONE, 2015).
The campaign covered roughly 310,000 compounds. About 14,000 (4.5%) showed an effect of 50% or more. Effects have a minus sign here. The full list was thinned out, with strong results kept by preference.

The compounds below were run against human ether-à-go-go-related gene (hERG) potassium channel (human, UniProt Q12809) (assay: primary screen, population patch clamp on CHO cells stably expressing hERG; higher = less effect of the substance).
Chain of human ether-à-go-go-related gene (hERG) potassium channel (Q12809 whole entry, looked up): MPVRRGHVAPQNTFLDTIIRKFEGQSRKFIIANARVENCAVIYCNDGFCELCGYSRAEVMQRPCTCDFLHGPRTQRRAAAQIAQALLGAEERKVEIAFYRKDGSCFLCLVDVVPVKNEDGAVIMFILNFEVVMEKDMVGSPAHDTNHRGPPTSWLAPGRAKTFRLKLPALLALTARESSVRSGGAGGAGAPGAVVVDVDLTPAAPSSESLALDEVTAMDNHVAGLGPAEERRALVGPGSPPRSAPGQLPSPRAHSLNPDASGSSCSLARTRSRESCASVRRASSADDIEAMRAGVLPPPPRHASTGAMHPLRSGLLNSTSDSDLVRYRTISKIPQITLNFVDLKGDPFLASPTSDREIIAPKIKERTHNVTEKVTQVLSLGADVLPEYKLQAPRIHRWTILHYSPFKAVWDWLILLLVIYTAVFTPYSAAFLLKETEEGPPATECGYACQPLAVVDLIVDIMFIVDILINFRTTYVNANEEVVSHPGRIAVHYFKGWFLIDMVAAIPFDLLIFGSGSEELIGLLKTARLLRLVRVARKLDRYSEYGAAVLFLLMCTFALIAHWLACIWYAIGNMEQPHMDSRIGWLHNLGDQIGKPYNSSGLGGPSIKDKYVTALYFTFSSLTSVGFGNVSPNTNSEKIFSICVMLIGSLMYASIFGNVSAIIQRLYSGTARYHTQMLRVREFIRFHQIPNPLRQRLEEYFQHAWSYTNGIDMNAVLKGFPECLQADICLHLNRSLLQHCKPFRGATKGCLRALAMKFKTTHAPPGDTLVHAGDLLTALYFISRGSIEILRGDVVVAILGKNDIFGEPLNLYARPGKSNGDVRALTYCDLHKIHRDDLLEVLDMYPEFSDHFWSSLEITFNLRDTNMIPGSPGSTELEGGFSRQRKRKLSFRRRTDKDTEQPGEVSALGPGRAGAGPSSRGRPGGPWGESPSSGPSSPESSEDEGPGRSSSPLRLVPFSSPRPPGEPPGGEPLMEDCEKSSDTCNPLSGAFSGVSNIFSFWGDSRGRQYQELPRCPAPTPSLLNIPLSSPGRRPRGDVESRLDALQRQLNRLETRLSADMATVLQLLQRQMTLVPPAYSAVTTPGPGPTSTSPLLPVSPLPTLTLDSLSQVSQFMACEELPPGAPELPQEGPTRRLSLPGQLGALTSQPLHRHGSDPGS
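Further: peak tail current of the secondary pulse compared with the same well before compound.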

Row | Structure (SMILES) | hERG current change (%, negative = inhibition) at 10uM [%]
1 | CCN1C(=O)C(CC(=O)Nc2ccc(OC)cc2)N(CCCN2CCN(c3ccc(OC)cc3)CC2)C1=S (centres unmarked) | -68
2 | Cc1cc(NC(=O)c2ccc3c(c2)OCCO3)ccc1NC(=O)c1ccco1 | 8.5
3 | C=CCN=C1CC(C)(C)CC(=O)/C1=C(\O)c1ccccc1 | -6.18
4 | CC(C)OCC(O)CN1CCNCC1.Cl (centres unmarked) | 11.6
5 | CNC(=S)N/N=C/c1cc(C)ccc1C | 20.7
6 | CCN(CC)S(=O)(=O)c1ccc(NS(=O)(=O)c2ccc(C)c(C)c2)cc1 | -21.6
7 | CCOC(=O)C1C(c2ccccc2O)NC(=O)NC1(O)C(F)(F)F (centres unmarked) | 16.9
8 | Cc1nn(CC(=O)Nc2ccc(C(=O)N3CCCC3)cc2)c(=O)c2ccccc12 | -1.72
9 | CC(=C1C(=O)c2ccccc2C1=O)N1CCN(CCN=CC2=C(O)CC(C)(C)CC2=O)CC1 | -42.3
10 | Cc1nc(C)c(-c2csc(NCc3ccco3)n2)s1 | -10.9
11 | Cc1nn(C(C)C(=O)NCCCN2CCCCC2C)c(=O)c2c1sc1ccccc12 (centres unmarked) | -5.22
12 | Cc1ccc(S(=O)(=O)Cc2ccc(C(=O)NCCCN3CCN(C)CC3)o2)cc1 | 15.6
13 | CSc1ccccc1N1CCN(C(=O)Nc2ccc3c(c2)NC(=O)CO3)CC1 | -56.3
14 | CCOC(=O)c1ccc(-c2ccc(/C=C(\C#N)C(=O)NCc3cccs3)o2)cc1 | 18
15 | CCN(CC)S(=O)(=O)c1cc(C(=O)Nc2cccnc2Cl)ccc1Cl | 8.87
16 | CCN(CC)CCNC(C(=O)Nc1cccc(C(C)=O)c1)c1ccccc1.O=C(O)C(=O)O (centres unmarked) | -79.1
17 | COc1ccc(-n2cc(CNC3CCC(O)CC3)c(-c3cccc(F)c3)n2)cc1 (centres unmarked) | -45.3
18 | CC1CCC(C(C)C)C(OC(=O)C2=C3c4ccccc4S(=O)(=O)N3CC2)C1 (centres unmarked) | 12.3
19 | CSc1ncccc1C(=O)OCC(=O)N(CC(C)C)C1CCS(=O)(=O)C1 (centres unmarked) | -0.0479

Row | Structure (SMILES) | hERG current change (%, negative = inhibition) at 10uM [%]
20 | OC(COc1ccc2ccccc2c1Cl)CN1CCOCC1 (centres unmarked) | -24.5
21 | Cl.O=C(OC1CCN(CCCl)CC1)C(c1ccccc1)c1ccccc1 | 11
22 | CN(C)/C=C/C(=O)c1ccc2noc(-c3ccc(F)cc3)c2c1 | -9.41
23 | Fc1ccccc1Nc1nc2ccccc2n2nnnc12 | 7.8
24 | COc1ccc2nc(N(CCN(C)C)C(=O)c3ccc(C(=O)c4ccccc4)cc3)sc2c1.Cl | -39.2
25 | CCc1c(C)[nH]c2c1C(=O)C(CN1CCOCC1)CC2.Cl (centres unmarked) | -7.67
26 | O=C(NCC(=O)N(c1cccc(F)c1)C(C(=O)NCC1CCCO1)c1ccccc1)c1ccco1 (centres unmarked) | 6.26
27 | O=C(O)C(=O)O.c1ccc(CNC2=NCCCC2)cc1 | 1.76
28 | CS(=O)(=O)Nc1ccc(C(=O)NCCSCc2c(F)cccc2Cl)cc1 | -57.7
29 | O=C(CSc1nc(=O)n2ccccc2n1)N1CCN(c2ccccc2)CC1 | -27.7
30 | Cl.O=C(CN1CCCC1)Nc1ccc2c(c1)CCC2 | -1.69
31 | CC(=O)c1ccc(N2CCN(CC(=O)N(C3CC3)C3CCS(=O)(=O)C3)CC2)c(F)c1 (centres unmarked) | -12
32 | CC(C)[C@H](NC(=O)c1ccco1)C(=O)NCc1ccccc1 | 25.1
33 | CC1CCCC(C)N1CC(O)COCC1COc2ccccc2O1.Cl (centres unmarked) | -15.8
34 | CC(C)NC(=O)C1CCN(C2CCN(Cc3nc(C(C)C)cs3)CC2)CC1 | -49.5
35 | C=CCC(=O)NC1CCCc2c1cnn2-c1cc(F)cc(F)c1 (centres unmarked) | -75.7
36 | CCOCCCn1cnc2c(c1=O)c1nc3ccccc3nc1n2-c1ccccc1 | -30.6
37 | CC(C)c1nnc(NC(=O)CCC(=O)NCc2ccccc2Cl)s1 | 11.2
38 | O=C(NCCC(=O)N(CCc1ccccc1)Cc1ccccc1)c1ccc(Br)cc1 | -44.9

Row | Structure (SMILES) | hERG current change (%, negative = inhibition) at 10uM [%]
39 | CCC(COC)NCc1cn(-c2ccc(F)cc2F)nc1-c1ccccc1C (centres unmarked) | -18
40 | CCN(/C=N/c1sc2c(c1C#N)CCCCC2)CC | 5.56
41 | CC(=O)N1CCC2(CC1)CC(=O)c1cc(OCC(=O)N3CCOCC3)ccc1O2 | -10.6
42 | O=C(N/N=C/c1ccc(O)cc1)c1ccc(COc2cc(Cl)ccc2Cl)o1 | 7.07
43 | COc1ccc(S(=O)(=O)N2CCCN(Cc3cccc(F)c3)CC2)cc1 | -44.6
44 | Cc1cccc(Cn2c(N3CCN(C)CC3)nc3c2c(=O)[nH]c(=O)n3C)c1 | -50.7
45 | O=C(NCCCN1CCCC1)c1ccc(CS(=O)(=O)c2ccc(Cl)cc2)o1 | -6.15
46 | CCOc1ccc(NC(=O)CN(C)C(=O)CC2OC(=O)c3ccccc32)cc1OCC (centres unmarked) | 0.75
47 | C/C(Cl)=C\Cn1c(O)c(N=NC(N)=S)c2cc(Br)ccc21 | 8.96
48 | CCOC(=O)C1CCN(S(=O)(=O)c2ccc3c4c2CC(=O)N4CC(C)S3)CC1 (centres unmarked) | -57.1
49 | CCN1CCN(c2ccc(S(=O)(=O)N3CCCCC3)cc2NC(=O)/C=C/c2ccc(OC)c(OC)c2)CC1 | -31.4
50 | Cc1ccc(S(=O)(=O)N2CCN(CC(=O)N/N=C/c3ccccc3OCC(=O)O)CC2)cc1 | 10.5
51 | CCN(CC)C1CCN(C(=O)c2cc(COc3ccccc3SC)on2)C1 (centres unmarked) | -68.4
52 | COc1cc(CNCCc2c[nH]c3ccccc23)ccc1OCc1ccc(F)cc1.Cl | -48.4
53 | COc1ccc(N2CCN(C(=O)CCSCc3ccccc3F)CC2)cc1 | -28.1
54 | CN(C)CCNC(=O)c1cc2sc3ccccc3c2s1.Cl | -31.5
55 | COc1ccc(C(=O)/C=C/Nc2cc(C)on2)c(OC)c1 | -6.33
56 | CCCn1c(N)c(C(=O)CN(C)CC(=O)Nc2ccc(F)cc2)c(=O)[nH]c1=O | -70.6
